These results are taken from the supplement of paper PMC13380429.

Test [1] concerns Vero E6 infected with SARS-CoV-2. The test is described as follows: morphology score (similarity to uninfected cells); higher = more like uninfected cells. The settings on record: 24 h.
Test [2] shares this test system. Briefly: SARS-CoV-2 infection rate relative to infected DMSO; higher = more infection, active = 60 or less. The settings on record: 24 h.

Molecule `O=C1[C@@H]2[C@H]3CC[C@H](C3)[C@@H]2C(=O)N1C[C@@H]1CCCC[C@H]1CN1CCN(c2nsc3ccccc23)CC1` [lurasidone] (10 µM) had a morphology score in test [1] of 0.0507. Also, the SARS-CoV-2 infection rate in test [2] was 96.5% (inactive).
For `Cc1cccc(-c2n[nH]cc2-c2ccc(F)c(-c3cnn(CCO)c3)c2)n1` (10 µM) the same measures were 0.148 and 104% (inactive).
With `COc1ccc(Oc2c(Cl)cnn(C3c4ccccc4-c4ccccc43)c2=O)cc1` (10 µM), in test [1], the morphology score amounted to 0.0752. The SARS-CoV-2 infection rate in test [2] was 102% (inactive).
For `CC[N+]1(C)CCCC(OC(=O)C(O)(c2ccccc2)c2ccccc2)C1` (configuration not stated) [pipenzolate] (10 µM) the same measures were 0.153 and 98% (inactive).
In test [1], `C[C@H](CS)C(=O)N1CCC[C@H]1C(=O)O` [captopril] (10 µM) gave a morphology score of 0.0071. In addition, in test [2], the SARS-CoV-2 infection rate was 104% (inactive).
`Fc1ccc(-c2nc3n(c2-c2ccncc2)CCS3)cc1` (10 µM) gave a morphology score in test [1] of 0.209. Besides, in test [2], the SARS-CoV-2 infection rate is 94% (inactive).
The corresponding values for `CCC(COC(=O)c1cc(OC)c(OC)c(OC)c1)(c1ccccc1)N(C)C` (configuration not stated) [trimebutine] (10 µM) are 0.103 and 91% (inactive).
In turn, `Cc1cc(C(C)(C)C)cc(C)c1CC1=NCCN1` [xylometazoline] (10 µM) yielded a morphology score in test [1] of -0.0246. In addition, the SARS-CoV-2 infection rate in test [2] is 106% (inactive).
For `CC1CS(=O)(=O)CCN1/N=C/c1ccc([N+](=O)[O-])o1` (configuration not stated) [nifurtimox] (10 µM) the same measures were 0.0407 and 102% (inactive).
The corresponding values for `O=C(O)c1ccccc1NCCc1ccccc1` [tromaril] (10 µM) are -0.0774 and 105% (inactive).
`COc1cc(/C=C/C(=O)O)ccc1O` [ferulic-acid] (10 µM) displayed a morphology score in test [1] of -0.0443. The SARS-CoV-2 infection rate in test [2] is 110% (inactive).
Molecule `Cc1ccc(Cl)c(OCC(O)CNC(C)(C)C)c1` (configuration not stated) [bupranolol] (10 µM) registered a morphology score in test [1] of -0.00864. Also, the SARS-CoV-2 infection rate in test [2] is 111% (inactive).
For `COc1ccc([C@@H]2CC(=O)c3c(O)cc(O)cc3O2)cc1O` [hesperetin] (10 µM) the same measures were 0.0387 and 107% (inactive).
For `CCN(Cc1ccncc1)C(=O)C(CO)c1ccccc1` (configuration not stated) [tropicamide] (10 µM), in test [1], the morphology score is -0.0682. The SARS-CoV-2 infection rate in test [2] is 104% (inactive).
For the molecule `CC(C)NC[C@@H](O)c1ccc(O)c(O)c1` (racemic) [isoprenaline] (0.833333 µM), the morphology score in test [1] stood at 0.241. Besides, in test [2], the SARS-CoV-2 infection rate was 100% (inactive).
`NCCC(=O)N[C@@H](Cc1c[nH]cn1)C(=O)O` [carnosine] (0.833333 µM): the morphology score in test [1] was 0.0964. Moreover, in test [2], the SARS-CoV-2 infection rate is 99% (inactive).
Regarding `CCC[S+]([O-])c1ccc2[nH]c(NC(=O)OC)nc2c1` (configuration not stated) [albendazole-oxide] (10 µM), the morphology score in test [1] worked out at 0.034. Also, in test [2], the SARS-CoV-2 infection rate was 110% (inactive).
`CC(C)[C@@H]1CC[C@@H](C)C[C@H]1O` [levomenthol] (10 µM) gave a morphology score in test [1] of -0.181. The SARS-CoV-2 infection rate in test [2] is 108% (inactive).
The corresponding values for `Cc1ccc(-c2ncn(-c3ccc(Nc4nccc(-c5cccc(N6CCOCC6)c5)n4)cc3)n2)cn1` (10 µM) are -0.292 and 102% (inactive).
The corresponding values for `N[C@H](C(=O)O)[C@H](O)c1ccc(O)c(O)c1` [droxidopa] (10 µM) are -0.0971 and 122% (inactive).
For `O=C(N[C@H](Cc1ccccc1)C(=O)O)c1sc2cc(F)ccc2c1Cl` (10 µM) the same measures were 0.16 and 79.5% (inactive).
`CCCCN1CCC(CNC(=O)c2c3n(c4ccccc24)CCCO3)CC1` [piboserod] (10 µM): in test [1], the morphology score worked out at 0.132. Also, the SARS-CoV-2 infection rate in test [2] was 92.5% (inactive).
The corresponding values for `COc1cc2ncnc(Nc3cccc(Cl)c3F)c2cc1OC(=O)N1CCN(C)C[C@H]1C` (10 µM) are -0.178 and 114% (inactive).
In turn, `Cc1nnc2ccc(-c3cccc(C(F)(F)F)c3)nn12` (10 µM) displayed a morphology score in test [1] of -0.183. In addition, the SARS-CoV-2 infection rate in test [2] was 104% (inactive).
Take `O=C(Nc1ccc(Br)cc1)c1cc(Br)cc(Br)c1O` [tribomsalan] (10 µM): the morphology score in test [1] worked out at 0.043. The SARS-CoV-2 infection rate in test [2] is 106% (inactive).
For `COc1cc2nc(N3CCN(C(=O)C4CCCO4)CC3)nc(N)c2cc1OC` (configuration not stated) [terazosin] (10 µM), the morphology score in test [1] was -0.108. The SARS-CoV-2 infection rate in test [2] was 110% (inactive).
For `CC1(C)CC[C@]2(C(=O)O)CC[C@]3(C)C(=CC[C@@H]4[C@@]5(C)CC[C@H](O)C(C)(C)[C@@H]5CC[C@]43C)[C@@H]2C1` [oleanolic-acid] (10 µM) the same measures were 0.0528 and 110% (inactive).
For the molecule `CC(C)c1ccc(C(=O)c2cccs2)c(SCCCCCCCCN(C)C)n1` (0.833333 µM), the morphology score in test [1] turned out to be 0.361. For the same molecule, the SARS-CoV-2 infection rate in test [2] was 94.5% (inactive).
The corresponding values for `OCCOCCN1CCN(C(c2ccccc2)c2ccc(Cl)cc2)CC1` (configuration not stated) [hydroxyzine] (10 µM) are 0.0655 and 104% (inactive).
The corresponding values for `CNC(=O)c1cnn(-c2nc(N)c3ncn([C@@H]4O[C@H](CO)[C@@H](O)[C@H]4O)c3n2)c1` [regadenoson] (10 µM) are -0.0309 and 111% (inactive).
`C[C@@]1(O)[C@H](O)[C@@H](CO)O[C@H]1n1ccc(N)nc1=O` (10 µM) came in with a morphology score in test [1] of 0.0553. Moreover, the SARS-CoV-2 infection rate in test [2] was 103% (inactive).
